Test [1] can be described thus: resazurin metabolic signal in HepG2 cells – cell-based, resazurin fluorescence, 24 h, PK04 Diversity Set, profiling panel (AID 1172). Note: test concentration not given here. The note with it: HepG2 viability, higher = more signal. (Resazurin is reduced to fluorescent resorufin, in cell work by metabolically active cells.)
Test [2] in a line: budding yeast growth changes without added modifier – OD600, strain BY4716, 24 h, basal condition, primary screen (AID 1173). Conditions: S. cerevisiae BY4716 growth, OD600, 24 h; higher = more signal, called active from +8 up or from −8 down.
Test [3] can be described thus: viability profiling in MM1S myeloma cells – cell-based, resazurin fluorescence, basal, 24 h, PK04 Diversity Set, profiling panel (AID 1174).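 Note: MM1S multiple myeloma cell line; test concentration not given here.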 The note with it: higher = more signal, called active from +8 up or from −8 down.
The target in test [4] is Dihydroorotate dehydrogenase (quinone), mitochondrial (Plasmodium falciparum (isolate 3D7)) (UniProt Q08210). Kind of test: inhibition of P. falciparum DHODH – biochemical, C-terminal His tag, absorbance 600 nm, primary screen (AID 1175).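 Note: recombinant parasite enzyme with a five histidine tag at its C terminus; test concentration not given here.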 Conditions: PfDHODH enzyme, DCIP absorbance 600 nm; higher = more signal, called active from +8 up or from −8 down.
Chain of Dihydroorotate dehydrogenase (quinone), mitochondrial (Plasmodium falciparum (isolate 3D7)) (Q08210 whole entry, looked up): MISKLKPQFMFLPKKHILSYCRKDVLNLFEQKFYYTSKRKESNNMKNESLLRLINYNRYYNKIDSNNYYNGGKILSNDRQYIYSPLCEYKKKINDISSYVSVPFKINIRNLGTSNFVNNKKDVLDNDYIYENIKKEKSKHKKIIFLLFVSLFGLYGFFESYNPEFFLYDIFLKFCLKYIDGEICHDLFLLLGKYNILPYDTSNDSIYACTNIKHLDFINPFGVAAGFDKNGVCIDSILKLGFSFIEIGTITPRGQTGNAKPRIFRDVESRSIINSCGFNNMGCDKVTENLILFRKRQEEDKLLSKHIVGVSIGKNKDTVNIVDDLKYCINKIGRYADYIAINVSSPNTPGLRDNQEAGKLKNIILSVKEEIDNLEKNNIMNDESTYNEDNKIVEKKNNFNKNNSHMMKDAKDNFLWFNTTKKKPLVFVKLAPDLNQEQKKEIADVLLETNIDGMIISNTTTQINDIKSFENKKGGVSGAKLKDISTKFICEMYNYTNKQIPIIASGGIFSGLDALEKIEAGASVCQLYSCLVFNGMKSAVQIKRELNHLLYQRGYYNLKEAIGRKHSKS
Test [5] can be described thus: inhibition of PAO1 biofilm formation – strain PAO1, LB-PBS medium, absorbance 600 nm, primary screen (AID 1176). Note: test concentration not given here. Conditions: P. aeruginosa PAO1 growth/biofilm, A600, 12 h; higher = more signal.
Test [6] can be described thus: growth modulation of vineyard yeast isolate – strain RM11-1a, OD600, basal, 24 h, primary screen (AID 1177).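 Note: cultures grown under basal conditions with no added stressor; test concentration not given here.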 Conditions: S. cerevisiae RM11-1a growth, OD600, 24 h; higher = more signal, called active from +8 up or from −8 down.
Test [7] in a line: growth of efflux-deficient E. coli DRC39 – strain DRC39, OD650, 24 h, E. coli filamentation inducers, primary screen (AID 1178).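 Note: growth measured as culture turbidity by optical density at 650 nm; test concentration not given here.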 The note with it: E. coli DRC39 acrAB, higher = more signal, called active from +8 up or from −8 down.
A short description of test [8]: growth of efflux-deficient E. coli DRC39 – strain DRC39, OD650, 48 h, E. coli filamentation inducers, primary screen (AID 1179).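 Note: screen aims at cell division blockers that make cells filament.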 The note with it: E. coli DRC39 delta-acrAB growth, higher = more signal, called active from +8 up or from −8 down.
Test [9] can be described thus: viability profiling in RPMI8226 myeloma cells – cell-based, resazurin fluorescence, basal, 24 h, PK04 Diversity Set, profiling panel (AID 1180).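 Note: RPMI8826 multiple myeloma cell line at 5000 cells per well; test concentration not given here.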 Conditions: higher = more signal.
Test [10] addresses E3 ubiquitin-protein ligase XIAP (Homo sapiens) (UniProt P98170). Kind of test: small molecules binding XIAP protein – biophysical, small-molecule microarray, fluorescence 635 nm, primary screen (AID 1181).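 Note: score merges 667 nm emission and signal to noise over triplicate slides.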 Conditions: higher = more signal.

Activity calls are given as the source filed them. Unless noted, the rule behind the calls is not given here.

The results in this text go back to PubChem BioAssay.

Chain of E3 ubiquitin-protein ligase XIAP (Homo sapiens) (P98170 whole entry, looked up): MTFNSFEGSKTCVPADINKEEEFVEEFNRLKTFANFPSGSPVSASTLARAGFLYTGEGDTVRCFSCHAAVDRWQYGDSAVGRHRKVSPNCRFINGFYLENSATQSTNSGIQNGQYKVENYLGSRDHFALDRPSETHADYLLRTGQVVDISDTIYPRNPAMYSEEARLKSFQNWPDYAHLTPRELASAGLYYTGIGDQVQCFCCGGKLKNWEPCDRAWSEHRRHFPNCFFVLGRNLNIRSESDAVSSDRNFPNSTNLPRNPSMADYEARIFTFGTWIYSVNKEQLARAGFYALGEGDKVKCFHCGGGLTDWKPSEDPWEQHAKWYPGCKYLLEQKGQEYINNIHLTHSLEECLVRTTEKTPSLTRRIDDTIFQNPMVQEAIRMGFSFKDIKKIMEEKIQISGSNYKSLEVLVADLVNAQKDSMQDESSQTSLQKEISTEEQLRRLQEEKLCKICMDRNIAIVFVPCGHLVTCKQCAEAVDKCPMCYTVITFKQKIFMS

`O=C1[C@H]2[C@H]3[C@H](O)[C@H](O)CC(=NOC[C@@H](O)COCc4ccco4)[C@H]3CC[C@H]2C(=O)N1Cc1ccc2c(c1)OCO2`: the z-score was 0.102 in [1]; 0.684 (inactive) in test [2]; -0.293 (inactive) in test [3]; -0.85 (inactive) in [5]; 0.0885 (inactive) in [6]; 0.786 (inactive) in test [7]. The z-score in test [8] was 1.11 (inactive); in test [9] it was 0.263. Also, the values for the composite z-score in test [4] and in test [10] were -0.566 (inactive) and 0.0049, respectively.

In the case of `CC(C)[C@@H](OCc1ccccc1)[C@H](C)C=NOC[C@@H](C)[C@H](OCc1ccccc1)C(C)C`, the z-score in test [1] was -0.914; in test [2], 0.425 (inactive); in [3], -0.908 (inactive); in [5], -0.324 (inactive); in test [6], -0.089 (inactive); in test [7] it was 0.705 (inactive). Also, the z-score in test [8] is 1.09 (inactive); in [9] it was -1.11. The composite z-score was -0.213 (inactive) in [4] and -0.345 in test [10].

On to `C=CC[C@@H]1C=C[C@H](ON=C[C@@H](OC)[C@H](C)C=CCC(=O)OC)[C@@H](CO)O1`, for which the z-score in test [1] is -0.266; in test [2] it was -0.54 (inactive); in [3], -0.709 (inactive); in test [5], -0.537 (inactive); in [6], 1.17 (inactive); in test [7], 0.456 (inactive). Besides, the z-score in [8] is 0.732 (inactive); in test [9] it was -0.707. Besides, the composite z-score in [4] was 0.217 (inactive); in test [10], 0.32.

In the case of `CC(C)NC(=O)[C@@]1(C)c2ccccc2C(=O)N(Cc2cc(F)cc(C(F)(F)F)c2)[C@H]1c1ccc(CO)cc1`, the z-score in [1] was -0.0499; in test [2], 0.118 (inactive); in test [3], 0.0847 (inactive); in test [5] it was 0.897 (inactive); in test [6], -0.0826 (inactive); in [7] it was -0.0821 (inactive). The values for the z-score in test [8] and in test [9] were -0.043 (inactive) and -0.744, respectively. Moreover, the composite z-score was 0.0724 (inactive) in test [4] and -0.157 in test [10].

As for `C=C(COC)/C(=C/C[C@H](OC(=O)c1ccncc1)c1ccc(CO)o1)c1cc(C(=O)OC)ccc1OC`, the z-score in [1] was -0.0086; in test [2] it was -0.154 (inactive); in [3] it was -0.486 (inactive); in test [5], 1.11 (inactive); in test [6], -0.328 (inactive); in test [7] it was -0.268 (inactive). For the same compound, the results for the z-score in [8] and in [9] were 0.0389 (inactive) and 0.343, respectively. The composite z-score in [4] is -1.02 (inactive); in test [10] it was -0.168.

Turning to `CCCNC(=O)[C@@H]1c2ccccc2C(=O)N(Cc2ccccc2Cl)[C@H]1c1ccc(CO)cc1`, the z-score was 1.44 in test [1]; -0.768 (inactive) in test [2]; 0.496 (inactive) in test [3]; -0.217 (inactive) in test [5]; 0.251 (inactive) in test [6]; 0.812 (inactive) in test [7]. Further, the results for the z-score in test [8] and in [9] were 0.829 (inactive) and 1.45, respectively. Also, the results for the composite z-score in test [4] and in test [10] were -0.227 (inactive) and -0.078, respectively.

On to `O=C1[C@H]2[C@H]3[C@H](O)[C@H](O)CC(=NO[C@@H]4O[C@H](CO)[C@@H](O)[C@H](O)[C@H]4O)[C@@H]3CC[C@H]2C(=O)N1Cc1ccc2c(c1)OCO2`, for which the z-score in [1] was -0.191; in test [2], -0.387 (inactive); in test [3] it was 0.0622 (inactive); in [5] it was -0.389 (inactive); in test [6], -0.558 (inactive); in [7], -0.494 (inactive). Besides, the z-score is -0.136 (inactive) in [8] and 0.36 in test [9]. Moreover, the values for the composite z-score in [4] and in test [10] were 0.0922 (inactive) and -0.0552, respectively.

As to `C[C@@H]1C=CCC(=O)OC[C@H](C)C(=O)N2CCC[C@H]2C(=O)OC1`, the z-score in test [1] is 0.613; in test [2], 0.516 (inactive); in [3], -0.0084 (inactive); in test [5], -0.549 (inactive); in test [6], 0.21 (inactive); in [7], 0.686 (inactive). The figures for the z-score in [8] and in test [9] were 0.528 (inactive) and 0.575, respectively. In addition, the composite z-score in test [4] was -0.697 (inactive); in test [10] it was -0.0416.

For `CCOC(=O)[C@H](CC(C)C)NC(=O)CCC1CC(OC(=O)NCCc2ccc(F)cc2)CC2(CCCC(COC(=O)NCc3ccccc3)O2)O1` (stereo not given in full), the z-score was -0.816 in test [1]; -0.849 (inactive) in test [2]; 0.409 (inactive) in test [3]; -0.613 (inactive) in test [5]; -0.0385 (inactive) in test [6]; -0.221 (inactive) in test [7]. In addition, the z-score in test [8] is -0.565 (inactive); in [9], 0.185. The figures for the composite z-score in [4] and in test [10] were -2.24 (inactive) and -0.0333, respectively.

Consider `CCOC(=O)[C@H](Cc1ccccc1)NC(=O)CCC1CC(OC(=O)NCc2ccc3c(c2)OCO3)CC2(CCCC(COC(=O)NCC3CCCCC3)O2)O1` (stereo not given in full), for which the z-score in test [1] is 1.19; in [2], -0.653 (inactive); in test [3] it was 0.625 (inactive); in [5], -0.695 (inactive); in test [6], 0.104 (inactive); in test [7], 0.0066 (inactive). In addition, the values for the z-score in test [8] and in test [9] were 0.216 (inactive) and 0.419, respectively. Besides, the values for the composite z-score in test [4] and in test [10] were -0.0475 (inactive) and 0.257, respectively.

Consider `COC(=O)[C@@H]1CC[C@H](C)[C@@H](c2ccc(C)cc2)N1C(=O)c1ccc(C=NOC(C)CN2CCCCc3nc(C)c(C)cc32)cc1` (stereo not given in full), for which the z-score in test [1] was 1.03; in test [2], -0.104 (inactive); in [3] it was -0.725 (inactive); in [5] it was 0.642 (inactive); in [6], 0.984 (inactive); in test [7] it was 0.419 (inactive). The results for the z-score in test [8] and in test [9] were -0.27 (inactive) and -0.0629, respectively. Further, the composite z-score in [4] is 0.613 (inactive); in [10], 0.147.

As for `O[C@@H](Cc1ccccc1)[C@H]1C2C=CCCC(c3ccccc3)=C2CN1Cc1cccc(Cl)c1` (stereo not given in full), the z-score in test [1] is 0.689; in test [2], -3.75 (inactive); in test [3] it was -0.146 (inactive); in [5], 1.56 (inactive); in test [6] it was -0.53 (inactive); in test [7], 3.04 (inactive). Also, the z-score is 1.85 (inactive) in test [8] and -0.0337 in test [9]. Further, the composite z-score was 0.426 (inactive) in test [4] and 0.25 in [10].

`[N-]=[N+]=NCc1ccccc1[C@@H]1OC(c2ccc(OCCCO)cc2)=N[C@]1(Cc1ccccc1)C(=O)N1CCOCC1`: the z-score in test [1] was -0.85; in test [2] it was -0.833 (inactive); in test [3] it was -1.15 (inactive); in test [5], -0.208 (inactive); in test [6], 0.165 (inactive); in test [7], 0.559 (inactive). For the same compound, the z-score in [8] is 0.917 (inactive); in test [9], -0.425. The composite z-score in test [4] was -0.0859 (inactive); in test [10], 0.113.
